Molecules are shown by their SMILES. About 420 (8.8%) of roughly 4,800 compounds showed an effect of 50% or more. The full list was thinned out, with strong results kept by preference.

The assay concerns Plasmodium falciparum. Kind of assay: Confirmatory screen in NF54 nanoGlo assay, in single point, at 2uM, 72h. It counts as functional, Erythrocyte. To be noted: timepoint 72 hour.
As for `Cc1c(Cl)cccc1NC(=O)[C@H]1CC(=O)N(c2ccc(OCc3ccccc3)cc2)C1`, the “% Inhibition” value was determined as -3%.
In the case of `O=C(c1ccnn1C(F)F)N1N=CC[C@]1(O)C(F)(F)F`, the “% Inhibition” value was determined as -5%.
For `CCOC(=O)c1c(CN2CCCC2)n(C)c2cc(-c3cccnc3)c(O)c(Cn3ccnc3)c12` the value was 60%.
For `CN(c1ccc(Cl)cn1)S(=O)(=O)c1ccc2ncccc2c1` the value was -22%; for `CCCc1noc([C@H](C)OC(=O)c2cc[nH]n2)n1`, -7%.
`CC1(C)Oc2ccc(NC(=O)COc3ccccc3)cc2NC1=O`: the “% Inhibition” value is 11%.
`Cc1ccc(S(=O)(=O)N2CCN(S(C)(=O)=O)C2)cc1`: the “% Inhibition” value is given as 0%.
As to `COC(=O)C1=C(C(=O)OC)SC(=C2C(=S)C(C)(C)N(C(=O)c3cccnc3)c3c(C)cc(C)cc32)S1`, the “% Inhibition” value is 4%.
On to `COc1ccc(S(=O)(=O)Nc2c(C)ccc3nsnc23)cc1OC`, for which the “% Inhibition” value was 4%.
For the compound `Cc1nn(C)c(Cl)c1NC(=O)OCc1ccc(F)cc1`, the “% Inhibition” value is recorded as -4%.
With `N#Cc1nc(NC(=O)c2cc3c(s2)CCOC3)[nH]c1C#N`, the “% Inhibition” value was 3%.
Under `COc1ccc2[nH]c3c(c2c1)CCN(C(=O)c1ccc(C)c(C)c1)[C@@H]3c1ccccc1OC` stands 84%.
Under `Fc1cccc(F)c1CNC[C@@H]1NCCc2ccccc21` stands -5%; under `CCOc1cc(=O)c(C(=O)N2CCC(C(N)=O)CC2)nn1-c1ccc(F)cc1`, -6%; under `COc1nc(N)nc(C(Cl)(Cl)Cl)n1`, 0%.
For the compound `O[C@@H](CNCc1ccsc1C(F)(F)F)c1cc(Cl)c2c(c1)OCCO2`, the “% Inhibition” value stood at 32%.
Consider `Cc1cc(C)nc(-n2nc(-c3ccc(Cl)cc3)c3c2NC(=O)C[C@@H]3c2ccc3c(c2)OCO3)n1`, for which the “% Inhibition” value worked out at -7%.
`Cc1ncc(CN(C)[C@@H](C)C(=O)Nc2ccc3c(c2)OC2(CCCCC2)O3)s1`: the “% Inhibition” value was -4%.
Under `Cc1nsc(N2CCN(CC(C)O)C(C)C2)n1` (stereo not drawn) stands -4%.
With `CCC[N+]1(CC#C[C@@](O)(c2ccccc2)C(C)(CC)CC)CCCCC1`, the “% Inhibition” value is 48%.
As to `CN(CC(F)(F)F)S(=O)(=O)c1ccc(C(=O)O)cc1`, the “% Inhibition” value came to -5%.
In the case of `COc1ccc(Cl)cc1CNC[C@H](C)O`, the “% Inhibition” value was -6%.
In the case of `c1ccc(N2CCN(CCN[C@H]3CCc4cc5c(cc43)CCC5)CC2)cc1`, the “% Inhibition” value was 8%.
As for `CN(CCCNC(=O)Cc1n[nH]c(=O)c2ccccc12)Cc1ccccc1`, the “% Inhibition” value was determined as -2%.
Under `COc1ccc(CNC(=O)c2cc(C(=O)c3ccc(F)cc3)c[nH]2)cc1` stands -11%; under `CCN(CC)c1ccc(N2C(=O)c3c(Br)c(Br)c(Br)c(Br)c3C2=O)cc1`, 5%.
Consider `CCn1cc(C(=O)O)c(=O)c2cc(F)c(N3CCN(S(=O)(=O)c4ccccc4)CC3)cc21`, for which the “% Inhibition” value was -10%.
With `Cn1ccnc1C1CC(NC(=O)c2cc3c(s2)CCC3)CCO1` (stereo not drawn), the “% Inhibition” value is listed as 0%.

Broadly, the % Inhibition is the relative decrease from the control value, in per cent.
